Results filed as inconclusive are left out. Active and inactive are the calls of the source. Calls come from the whole dose curve; as a rule, active = well fitted curve in the direction sought with a large enough effect; inconclusive = small, poorly fitted or top-dose-only effect, or another doubt; inactive = no such curve, though single readings can be large; an effect the other way counts as inactive or inconclusive.
Columns and labels:
[1] = biological target: Rap guanine nucleotide exchange factor 3 (Homo sapiens) (UniProt O95398); test: Confirmatory qHTS for antagonist of cAMP-regulated guanine nucleotide exchange factor 3 (EPAC1) (AID 1645880); conditions: EPAC1 Rap1B-BODIPY-GDP exchange, fluorescence; activity, negative = inhibition: at 115 µM (top of the series);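 note: plate controls were DMSO only for no effect and full effect of the ATA control for full effect; nearly all actives have a fitted effect of over 55% in size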
Rap guanine nucleotide exchange factor 3 (Homo sapiens), sequence (O95398 whole entry, looked up): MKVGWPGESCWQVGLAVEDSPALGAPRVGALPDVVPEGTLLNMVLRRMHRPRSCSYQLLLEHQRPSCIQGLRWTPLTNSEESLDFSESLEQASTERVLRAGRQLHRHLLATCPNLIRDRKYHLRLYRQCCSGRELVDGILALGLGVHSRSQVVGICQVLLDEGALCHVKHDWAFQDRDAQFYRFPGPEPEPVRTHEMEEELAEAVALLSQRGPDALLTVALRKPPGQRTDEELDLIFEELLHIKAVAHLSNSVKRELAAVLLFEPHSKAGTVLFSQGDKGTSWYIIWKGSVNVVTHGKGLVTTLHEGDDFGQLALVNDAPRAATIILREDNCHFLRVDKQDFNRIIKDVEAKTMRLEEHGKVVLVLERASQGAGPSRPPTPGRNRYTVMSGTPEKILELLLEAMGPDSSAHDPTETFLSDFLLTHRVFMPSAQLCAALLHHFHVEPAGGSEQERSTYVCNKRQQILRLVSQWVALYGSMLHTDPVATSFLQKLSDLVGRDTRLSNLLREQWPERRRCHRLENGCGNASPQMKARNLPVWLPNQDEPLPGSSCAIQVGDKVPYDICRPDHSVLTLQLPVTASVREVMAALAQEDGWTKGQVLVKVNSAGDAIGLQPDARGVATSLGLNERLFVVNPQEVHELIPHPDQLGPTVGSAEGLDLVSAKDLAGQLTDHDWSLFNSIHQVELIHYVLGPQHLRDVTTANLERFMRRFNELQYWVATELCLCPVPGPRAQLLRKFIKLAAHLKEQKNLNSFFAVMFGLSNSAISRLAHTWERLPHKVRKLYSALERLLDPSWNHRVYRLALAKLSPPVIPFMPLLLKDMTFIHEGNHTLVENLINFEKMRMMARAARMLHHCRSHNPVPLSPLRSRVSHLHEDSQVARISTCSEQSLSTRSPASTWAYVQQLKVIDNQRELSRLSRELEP
Method in brief: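 Released BODIPY-GDP fluoresces less than Rap1-bound BODIPY-GDP; the signal is followed at 480/540 nm at 5-min intervals over 30 min, after 5 min at room temperature. Reactions contain 100 nM EPAC1, 250 nM RAP1B-BODIPY-GDP and 50 uM GDP; results are normalized to ATA and DMSO.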

[2] = biological target: Rap guanine nucleotide exchange factor 4 (Homo sapiens) (UniProt Q8WZA2); test: Confirmatory qHTS for agonist of cAMP-regulated guanine nucleotide exchange factor 4 (EPAC2) (AID 1645884);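 note: nucleotide exchange releases bodipy-GDP from Rap1 and this lowers its fluorescence; % is set by controls: 0 for no effect and ±100 for the full control effect; nearly all actives have a fitted effect of over 65% in size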
Rap guanine nucleotide exchange factor 4 (Homo sapiens), sequence (Q8WZA2 whole entry, looked up): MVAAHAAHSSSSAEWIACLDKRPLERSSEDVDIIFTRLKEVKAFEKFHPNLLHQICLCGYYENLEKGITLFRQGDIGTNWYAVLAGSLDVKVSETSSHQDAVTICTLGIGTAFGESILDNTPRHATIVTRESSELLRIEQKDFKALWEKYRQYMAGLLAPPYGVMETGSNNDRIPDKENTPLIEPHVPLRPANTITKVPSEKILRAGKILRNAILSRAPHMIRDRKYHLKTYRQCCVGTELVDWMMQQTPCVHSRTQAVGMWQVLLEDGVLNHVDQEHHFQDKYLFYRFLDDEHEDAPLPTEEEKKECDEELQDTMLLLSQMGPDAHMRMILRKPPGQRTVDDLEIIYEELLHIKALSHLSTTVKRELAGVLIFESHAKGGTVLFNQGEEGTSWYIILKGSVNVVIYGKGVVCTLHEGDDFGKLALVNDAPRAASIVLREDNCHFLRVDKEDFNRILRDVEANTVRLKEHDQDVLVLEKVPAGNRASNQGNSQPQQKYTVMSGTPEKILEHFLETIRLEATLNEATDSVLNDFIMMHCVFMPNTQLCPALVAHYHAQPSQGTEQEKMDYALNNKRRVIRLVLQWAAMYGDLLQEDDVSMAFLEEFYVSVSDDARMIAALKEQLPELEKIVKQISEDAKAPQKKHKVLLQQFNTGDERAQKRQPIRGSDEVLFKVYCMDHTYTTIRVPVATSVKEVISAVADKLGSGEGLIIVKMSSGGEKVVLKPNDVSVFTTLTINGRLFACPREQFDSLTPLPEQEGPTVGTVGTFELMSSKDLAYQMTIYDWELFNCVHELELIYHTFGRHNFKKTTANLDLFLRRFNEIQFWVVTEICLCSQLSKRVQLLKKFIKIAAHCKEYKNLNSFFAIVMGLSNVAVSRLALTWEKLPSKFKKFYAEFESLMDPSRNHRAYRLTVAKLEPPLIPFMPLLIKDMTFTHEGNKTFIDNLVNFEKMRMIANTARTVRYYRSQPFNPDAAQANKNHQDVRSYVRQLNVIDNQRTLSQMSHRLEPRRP

[3] = biological target: Rap guanine nucleotide exchange factor 4 (Homo sapiens) (UniProt Q8WZA2); test: Confirmatory qHTS for antagonist of cAMP-regulated guanine nucleotide exchange factor 4 (EPAC2) (AID 1645885); note: nearly all actives have a fitted effect of over 25% in size; note: potency is the fitted concentration of half-maximal effect; for activity change, negative = inhibition: % is set by controls: 0 for no effect and ±100 for the full control effect
[4] = biological target: Rap guanine nucleotide exchange factor 3 (Homo sapiens) (UniProt O95398); test: Counterscreen qHTS for antagonist of cAMP-regulated guanine nucleotide exchange factor 3 (EPAC1) (AID 1645888); note: % of control where 0% means no effect
Method in brief: (§1)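 Measured: fluorescence of BODIPY-GDP bound to Rap1B, which falls as exchange proceeds. Conditions include 50 uM competing GDP, 5 and 30 min reads, and a later cAMP challenge for antagonist detection.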

[5] = biological target: Rap guanine nucleotide exchange factor 3 (Homo sapiens) (UniProt O95398); test: Confirmatory qHTS for agonist of cAMP-regulated guanine nucleotide exchange factor 3 (EPAC1) (AID 1645881);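 note: EPAC1 catalysed release of BODIPY-GDP from Rap1B seen as fluorescence loss; 100% = effect of cAMP agonist control; nearly all actives have a fitted effect of over 75% in size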
[6] = biological target: Rap guanine nucleotide exchange factor 3 (Homo sapiens) (UniProt O95398); test: Counterscreen qHTS for agonist of cAMP-regulated guanine nucleotide exchange factor 3 (EPAC1) (AID 1645889); note: % of control where 0% means no effect; nearly all actives have a fitted effect of over 40% in size
Method in brief: as §1

COc1cc2c(c(OC)c1OC)C(c1ccc(C)cc1)CC(=O)O2 (stereo unspecified)
inactive: Potency [1] | activation [2] 3.46% [at 17.1 µM, percent relative to cAMP agonist control] | Potency [3] | activity change, negative = inhibition [4] 6.91% [at 30.8 µM]

COC(=O)C1=CN(C(C)c2ccccc2)C=C(C(=O)OC)C1c1cc(OC)c(OC)c(OC)c1 (stereo unspecified)
active: Potency [3] 26.9 µM
inactive: Potency [1] | Potency [2] | Potency [4]

Oc1c(C(c2ccccc2)N2CCN(c3ccccc3)CC2)sc2nc(-c3ccco3)nn12 (stereo unspecified)
inactive: Potency [1] | Potency [2] | Potency [3] | Potency [4]

CN1CCc2c(sc(NC(=O)CSc3ccccc3)c2-c2nc3ccccc3s2)C1
inactive: Potency [1] | Potency [2] | Potency [3] | Potency [4]

CCN1CCN(Cc2c(O)ccc3c2O/C(=C\C=C\c2ccccc2OC)C3=O)CC1
inactive: Potency [1] | activation [2] 5.66% [at 17.1 µM, percent relative to cAMP agonist control] | Potency [3]

Cc1ccc(C2(c3noc(CN(C)Cc4ccccn4)n3)CCCC2)cc1
inactive: Potency [1] | Potency [5] | activity change, negative = inhibition [4] -21.5% [at 30.8 µM] | activation [6] 1.73% [at 30.8 µM]

COC(=O)c1ccc2nc(-c3ccc(F)cc3)c(Cc3ccccc3)n2c1
inactive: Potency [1] | Potency [5] | activation [6] 19.8% [at 30.8 µM]

Reference: PubChem BioAssay (NCATS)
